Results reported in the supplement of paper PMC11417369.
± gives the standard deviation of the averaged measurements. Whole data set: some 25,000 sequences, median “ln(normalized median fluorescence intensity)” near 10, cut for the highest 2% near 12. The sample holds the highest values, similar sequences and a random draw of the others, so the mix is not that of the screen.

Each sequence was assayed on PfAP2-G AP2 domain (GST-tagged) (assay: gcPBM binding intensity (ln(normalized median fluorescence intensity)); higher = stronger DNA binding).
Method in brief: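 DNA-binding domains from P. falciparum, fused to GST and produced in E. coli, were put on an Agilent 4 × 180k double-stranded probe array for 1 h in 1× PBS holding 1% milk, 0.2 mg/ml BSA, 0.5% salmon testes DNA and 0.03% Triton X-100. Probes were primer-extended, 36 bp long and drawn from intergenic genomic regions, with negative controls included. After Alexa488 anti-GST antibody detection and a 488 nm scan, binding intensity was set as the highest Masliner-normalised natural-log median intensity across replicate spots of either probe orientation.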

Row | Sequence | gcPBM binding intensity (ln)
1 | ATATATATAATTTGTACACACAAATATGCATATATA [CACACA_site3432] | 11.3 ± 0.98
2 | TATGTAACAAAAAAAAGTACACATATATATAGTGTA [XGTACX_site7772] | 11.6 ± 0.85
3 | GATACACCAAATAACTGTACGCACGTGTAATATTAA [XGTACX_site3441] | 11.6 ± 0.83
4 | AATATACACCCGTGTACACAAATATTTACAAAACGT [CACACA_site4786] | 11.7 ± 1.1
5 | TATATCTCTTTATTCACACATACGTTTTAAAATAAT [CACACA_site5542] | 10.2 ± 0.13
6 | TTAGTTTATTGGTACTGTACTTTTTTTTTCTCCATT [XGTACX_site8618] | 11.9 ± 0.91
7 | TATGATTTTTATATATGTACGTATGGTGTTTTACAA [XGTACX_site6100] | 11.3 ± 0.53
8 | TTTATTTTGTAGTGTACACATATATATATATATATA [CACACA_site5843] | 11.7 ± 0.96
9 | AAAAAATACCAAAGGGGTACTTACACATAATACTTA [XGTACX_site2111] | 11.4 ± 1.1
10 | AATAATTTTTAAATATAAACATTTTTTTTTTTTTTT [GTGCAC_negctrl_site532] | 9.72 ± 0.057
11 | ACTATTATTAAAAATTGTACTTTCTATAAATTTTTT [XGTACX_site7825] | 11.1 ± 0.62
12 | AAACGATTAATGTGTACACACATAGTTATAAACCTA [CACACA_site2110] | 11.6 ± 0.91
13 | TTTTTTTTAGTATGAACACACATATATATTATAAAA [CACACA_site2935] | 10.1 ± 0.25
14 | AATTTGTTAATATTTTGTACACATAATATAAAAACA [XGTACX_site2224] | 11.3 ± 0.89
15 | GATATATGTATAATAACGCACACTACAAAAATAAAA [CACACA_site2100] | 10.3 ± 0.33
16 | TTTTAAAGTTGTGAGCTTCATTTTTATTTATATGTA [CACACA_negctrl_site1505] | 9.87 ± 0.057
17 | AAACGATTAATGTGTACACACATAGTTATAAACATA [CACACA_site7073] | 11.7 ± 1.2
18 | ATTTAAAAAATATATTGTACATATTTTATTATGTTT [XGTACX_site2984] | 11 ± 0.63
19 | AAAACTATTAAATGTAGTACATAATTATTGAAATAA [XGTACX_site8716] | 11.6 ± 0.91
20 | TTTTCTAAATAAATAGTGCATTTATTATATATACAT [GTGCAC_site9766] | 9.97 ± 0.13
21 | ATTATACAAAATGGTAAGGAAAAGGAAATTTTTTTT [CACACA_negctrl_site1090] | 9.77 ± 0.014
22 | ATTAAATATATTTTGCGTACACAAAAAAATACGTTC [XGTACX_site3862] | 11.6 ± 0.97

Row | Sequence | gcPBM binding intensity (ln)
23 | ATATGTACAAATTATACACACATGTACAATTATATA [CACACA_site1253] | 11.3 ± 0.79
24 | ATTATTTATTATTTCTGTACGTATAAAAATAACATT [XGTACX_site1671] | 11.7 ± 1.1
25 | TCTTACTAATTTATGGGGACTTATCACCTATTCAGT [CACACA_negctrl_site652] | 10.5 ± 0.23
26 | TATAAGCTAAGTTGTTGTACAAAAAGGAAAAGTATA [XGTACX_site3741] | 11.1 ± 0.59
27 | AAATTAAAATAAAATAGTACATATATTTATATTTTT [XGTACX_site1687] | 11.1 ± 0.69
28 | ATTTTATTAATTTGGTGTACTTAATTTATATTTTTC [XGTACX_site4947] | 11.6 ± 0.92
29 | TATATATATATATATGTACACACATATATACCTTTC [CACACA_site8854] | 11.3 ± 0.71
30 | TACATATTTTTTATGTGTACATATTTTTTATGTGTG [XGTACX_site444] | 11.5 ± 0.68
31 | AAATTATTTCCGTGTACACATAAATATATATTTTAT [CACACA_site5121] | 11.8 ± 0.83
32 | ATAGAACAGAAAAGGCGTACAATAATATGTAAACAA [XGTACX_site2828] | 11.8 ± 1.1
33 | GGGAAAGAACCATATACATGCATATTTACCGTTAAA [TGCATGCA_site519] | 10 ± 0.28
34 | ATTATATTATATATATGTACATATATATATCATAAT [XGTACX_site1] | 11.1 ± 0.66
35 | ATTTCATTTTATAAGTGTACAATAAAAAAAAAAAAA [XGTACX_site8677] | 11.3 ± 1
36 | TTTTTTTTTCCCGTAAATATTGAGACAACCATAATG [CACACA_negctrl_site41] | 10.6 ± 0.54
37 | TATATTATGACCACCACACACCTATACACATAACAT [CACACA_site7199] | 11.4 ± 0.91
38 | TATTTTACACATTTACGTACATAAATATATATATAT [XGTACX_site8788] | 11.6 ± 0.95
39 | CATCTAAATTGTAGTTGTACACCTTAATCTTATTAC [XGTACX_site7547] | 11.7 ± 0.83
40 | GAATGTCTAATTTTGATGCACACTTTTGTGCAATTA [CACACA_site2902] | 10.2 ± 0.24
41 | AAAAATAAAATAAAATAAAATAAAAATAAAGAAAAA [CACACA_negctrl_site808] | 9.39 ± 0.16
42 | TTATTTATTTTTATATGTACACAAAAAAAAAAAAAA [XGTACX_site1459] | 11.5 ± 1.1
43 | ACATAAGAACATATTTGTACGTATATAAATTAAATA [XGTACX_site6127] | 11.4 ± 0.79
44 | TTTTTTCTTTTTATGTGTACTTATTTTATTTAATAA [XGTACX_site1080] | 11.7 ± 1.1

Row | Sequence | gcPBM binding intensity (ln)
45 | AATAAATATTCATTTTGTACATATTTTTCGTATATG [XGTACX_site6104] | 10.9 ± 0.57
46 | AAAAAAAAAAAAAAAGTACACACTTTTGCGTACATG [CACACA_site3097] | 12.3 ± 1.4
47 | ATAAAAATAATATCATGTACATATGTGTATTGTATT [XGTACX_site1768] | 11 ± 0.49
48 | TTTTTTTTTATAAGGTGTACGTAAAATGTGTAGGTC [XGTACX_site3585] | 11.6 ± 0.82
49 | AAAAATGTATGTATGGTGCAGTATTCATATCATTTT [GTGCAC_site9458] | 10.03 ± 0.021
50 | ATTTATATTTATAAATGTACACATATATATTTCATT [XGTACX_site2723] | 11.2 ± 0.63
51 | CATATAATATAATTATGTACATATATAATAATATAC [XGTACX_site5278] | 11.2 ± 0.69
52 | TATGGAACACACCTTAATATGTGATAAAATATGATA [GTGCAC_negctrl_site718] | 10 ± 0.2
53 | CCCACGTATATTTTGTGTACATAAATAAATAAATAA [XGTACX_site4046] | 11.6 ± 0.86
54 | AAACGATTACTGTGTACACACATAGTTATAAACATA [CACACA_site5195] | 11.5 ± 0.72
55 | CTTTAACCTTTTTATTGTACTTTTAATATTTTAAAA [XGTACX_site4457] | 11.4 ± 0.86
56 | ACCTTTATTGTATGAACACACATAAGCTGATACATC [CACACA_site4028] | 10.2 ± 0.11
57 | ACTTCAAAAATAAACTGTACGTAAAAAAAAAAAAAA [XGTACX_site795] | 11.5 ± 1
58 | CAAAAAATATATTTTTGTACTTATGTTTTTATTTTG [XGTACX_site5230] | 11.1 ± 0.76
59 | ATAAACATCGGTAGTACACACATTCATGTACTTGAT [CACACA_site3037] | 11.8 ± 1
60 | ATGTATATATATATATGTACTAATTAGTAGTTTACG [XGTACX_site6272] | 11.1 ± 0.71
61 | TTTTTTATTAAAAGTAGTACACATGAAAAAAAAAAA [XGTACX_site5524] | 11.8 ± 1
62 | TTTTCTCAATTTTGGTGTACTTTTTTCTTAACACAT [XGTACX_site8918] | 11.7 ± 1
63 | ATATATACGTATGAATGTATATTTGTTTGATTTTTT [CACACA_negctrl_site835] | 9.88 ± 0.12
64 | TTGTTCTATTTAAGTAGTACATACACACACATATAC [XGTACX_site8484] | 11.5 ± 0.71
65 | TTTGTATAATACATGTGTACGTATTTTTATATAAAT [XGTACX_site8656] | 11.6 ± 0.95
66 | AATAAAATAATAGGCACACATATATATATATATTAT [CACACA_site273] | 10.1 ± 0.26

Row | Sequence | gcPBM binding intensity (ln)
67 | TTTCGTAAACAAATTTGTACGTACAAATTTATAAAT [XGTACX_site8175] | 11.7 ± 1.1
68 | ATGCTTTTTTATAAAAGTACATAAAGTTTTTACACT [XGTACX_site7307] | 11.3 ± 0.81
69 | TATAAAAATAAAAAAAGTACACATAAAAATATATAT [XGTACX_site5189] | 11.5 ± 0.78
70 | TTTCAAAGGAAATGGTGTACACAATTTTTCCTTTTT [XGTACX_site2340] | 11.7 ± 0.88
71 | TATAAACGTATAATATGTACACACACATATATACAA [XGTACX_site1686] | 11.3 ± 0.94
72 | AATTCTTTTTTCAACACACACACACCCGAAAATATA [CACACA_site3111] | 10.3 ± 0.28
73 | CGTTATATATTTTATAGTACTTTTTGTAAATTTTTT [XGTACX_site7682] | 11.1 ± 0.67
74 | TATATTATTATGCATAGTACGTACTGTGATAAGAAT [XGTACX_site2956] | 11.4 ± 0.8
75 | TTTATACACAAAAAATGTACATATATATAATGAATT [XGTACX_site1195] | 11.2 ± 0.72
76 | ACATCATTTTTATGTACACACACATATACGTTGAAT [CACACA_site5095] | 11.6 ± 0.98
77 | AAAAAAAAAGGTACTACACACTATTCTCAATAGAAA [CACACA_site6193] | 11.1 ± 0.86
78 | TCATTCATATGTTACACACACACACGCACATAAAAA [CACACA_site7514] | 10.5 ± 0.35
79 | ATAAATGAAAAAAAGCGTACATATAAAAAAATATAT [XGTACX_site5063] | 11.6 ± 1
80 | TCCTTACCTATTAAAGCATGCTCGAATATATATTTT [TGCATGCA_site53] | 9.81 ± 0.18
81 | ATATATATATATATATGTACATATTTTATTTAATTT [XGTACX_site1807] | 11.2 ± 0.69
82 | AATAAAAGTTCACCTGTACACACATATATATATGTA [CACACA_site8500] | 11.3 ± 0.76
83 | TTGGTGGATAAATTTACACACAATAATTTTCGTTCA [CACACA_site467] | 10 ± 0.14
84 | TATATATATATATATACATGCATACATATACATACA [TGCATGCA_site897] | 10 ± 0.22
85 | TCATTTATTTTTCTTTGTACACAAAAGTTTTTATGT [XGTACX_site690] | 11.4 ± 0.9
86 | ATACATATAATATATGCATGTACCAATCAAATATAT [TGCATGCA_site192] | 10.5 ± 0.29
87 | TACATACACAGACACACACACATATATATATATATA [CACACA_site3557] | 10.2 ± 0.38
88 | ATTTTTTTACAAAAATGTACACATGAAATATGTAAT [XGTACX_site1372] | 11.3 ± 0.69
